Laboratory results reported in PubChem BioAssay (NCI).
Compounds without any hit were thinned out: in the full panel of roughly 83,000, 20% have a hit.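 Method: cells in 96-well plates; compound added at one concentration; 48 h incubation; percent growth measured; values under 10 scored active.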 Calls of active or inactive are those of the source.

System: HS 578T breast
Experiment: NCI-60 one-dose screen, 48 h (100 = growth as untreated, 0 = no growth, -100 = all killed)
Settings: 10 µM

| Compound | growth |
| --- | --- |
| COc1ccc(/C(C#N)=C/c2ccccc2OC)cc1 | 47.8% (inactive) |
| COc1ccc(Cc2cnc(N)nc2N)cc1OC | 105% (inactive) |
| Cc1cc(CC(C)CC(C)(C)C)n(O)c(=O)c1 (stereo not drawn) (tested in a mixture with another compound) | 62.8% (inactive) |

System: NCI/ADR-RES ovarian
Experiment: as above
Settings: 10 µM

| Compound | growth |
| --- | --- |
| O=C(O)c1ccc(-n2cc(CNc3ccc(Cl)cc3)c(-c3ccccc3)n2)cc1 | 91.6% (inactive) |
| Cc1ccc(C(=O)C2C(=O)C3CCC2C3)cc1 (stereo not drawn) | 99.3% (inactive) |
| COc1cc2c(Nc3ccc(S(N)(=O)=O)cc3)ncnc2c(OC)c1OC | 96.5% (inactive) |
| CN1CCN(CC(=O)Nc2cccc(-n3cc(-c4ccncc4)c(-c4ccc(Cl)c(O)c4)n3)c2)CC1 | 42.2% (inactive) |
| O=[N+]([O-])c1cccc(/C=N/NC(=S)NC23CC4CC(CC(C4)C2)C3)c1 | 67.2% (inactive) |
| CN1CCN(c2cc3c(cc2F)c(=O)c(C(=O)O)cn3-c2ccc(F)cc2)CC1 | 90.1% (inactive) |
| O=C(CN1CCN(C(=O)c2ccccc2)CC1)Nc1ccccc1SCc1ccccc1 | 78.4% (inactive) |
| Clc1ccc2c(c1)C(N1CCNCC1)=Nc1ccccc1O2 | 62.8% (inactive) |
| CCOC(=O)c1cc(C(=O)c2cc(OC)c(OC)c(OC)c2)n2ncc3ccccc3c12 | 63.6% (inactive) |
| CC(=O)C1CCC2C3CC=C4CC(SC(=N)N)CCC4(C)C3CCC12C (stereo not drawn) | 38.2% (inactive) |
| COc1cc2c(Nc3ccc(-c4ccc(N)cc4)cc3)ncnc2c(OC)c1OC | 48.9% (inactive) |
| C#C[C@]1(O)CCC2C3CCc4cc(OC5CCCC5)ccc4C3CC[C@@]21C (stereo partly drawn) | 87.6% (inactive) |
| Cc1cc(SC#N)cc(C(C)(C)C)c1O | 104% (inactive) |
| Cc1cc(CCNC=O)c(C)c2c1sc1ccccc12 | 97.8% (inactive) |
| CO[C@H]1CC(O[C@@H]2/C(C)=C/C[C@@H]3C[C@@H](C[C@]4(C=C[C@H](C)[C@@H](C5CCCCC5)O4)O3)OC(=O)[C@@H]3C=C(C)[C@@H](O)[C@H]4OC/C(=C\C=C\[C@@H]2C)[C@]43O)O[C@@H](C)C1O[C@H]1C[C@H](OC)[C@@H](O)[C@H](C)O1 (stereo partly drawn) | -65.1% (active) |
| CCN(CC)c1ccc(/C=C2\SC(=O)C(Nc3nnc(-c4cccnc4SCc4ccccc4)o3)C2=O)cc1 (stereo not drawn) | -9.88% (active) |
| O=C(N/N=C/c1ccc([N+](=O)[O-])cc1)c1ccccc1Nc1cccc(C(F)(F)F)c1 | 91.4% (inactive) |
| CC(=O)[C@H]1CC[C@]2(C)[C@@H]1CC[C@@H]1[C@@]3(C)CC(CCC#N)(CCC#N)C(=O)C(C)(C)[C@@H]3CC[C@]12C | 90.5% (inactive) |
| Cc1cc(CSc2ccccc2C(=O)N2CC=C(c3ccccc3)CC2)on1 | 90.7% (inactive) |
| N#Cc1ccc(C(=O)CSc2nccc(Nc3ccc(C(=O)O)cc3)n2)cc1 | 108% (inactive) |

| Compound | growth |
| --- | --- |
| COc1ccc2nc3cc(Cl)ccc3c(Nc3cc(CN4CCCC4)c(O)c(CN4CCCC4)c3)c2n1 | 10.1% (inactive) |
| O=C(N/N=C/c1ccc(Cl)cc1)c1ccc(Cc2n[nH]c(=O)c3cccnc23)cc1 | 101% (inactive) |
| O=S(=O)(Oc1ccc(-c2ccc3sccc3c2)cc1)c1ccc(F)cc1 | 95.8% (inactive) |
| CNC(=O)c1c(I)c(NC(C)=O)c(I)c(C(=O)O)c1I | 103% (inactive) |
| C/C(=N\O)c1ccc(NC(=O)CSc2nnc(-c3ccccc3)n2-c2ccccc2)cc1 | 90.8% (inactive) |
| COc1ccc(/C=C2/SC(=S)NC2=O)c(OC)c1OC | 85.2% (inactive) |
| C[C@]12CC[C@@H]3c4ccc(O)cc4CC[C@H]3[C@@H]1CC[C@@H]2NS(=O)(=O)c1ccc(C(F)(F)F)cc1 | 53% (inactive) |
| NS(=O)(=O)c1ccc(Br)cc1 | 97.7% (inactive) |
| CNS(=O)(=O)Oc1ccc(-c2ccc3occc3c2)cc1 | 102% (inactive) |
| COc1cc(-c2nn(-c3cccc(NC(=O)CCN4CCN(c5ccccc5)CC4)c3)cc2-c2ccncc2)ccc1Cl | 21% (inactive) |
| CCN(CC)CC(=O)N(CC)c1ccc(C)c(Cl)c1 | 102% (inactive) |
| Cc1cccc(N=Cc2ccccc2O)c1C | 101% (inactive) |
| CCCCC1(O)CCCCC1 | 107% (inactive) |
| COc1ccc(/C=C2\CCCC3=C2N=C2SC(C)=CN2C3c2ccc(OC)cc2)cc1 (stereo not drawn) | 96.3% (inactive) |
| c1ccc(CSc2ncccc2-c2nnc(SCCN3CCOCC3)o2)cc1 | 107% (inactive) |
| C/C=C/C1=CN2C(=O)c3cc(OC4OC(C)C(NC)C(C)(O)C4O)c(C)c(O)c3N=C[C@@H]2C1 (stereo partly drawn) | -6.18% (active) |
| C[C@]12CC[C@@H]3c4ccc(OS(=O)(=O)O)cc4CC[C@H]3[C@@H]1CC[C@@H]2NS(=O)(=O)c1ccc(-c2ccccc2)cc1 | 58.5% (inactive) |
| COc1ccc(/C(C#N)=C/c2ccccc2OC)cc1 | -0.0917% (active) |
| COc1ccc(Cc2cnc(N)nc2N)cc1OC | 99.7% (inactive) |
| Cc1cc(CC(C)CC(C)(C)C)n(O)c(=O)c1 (stereo not drawn) (tested in a mixture with another compound) | 0.595% (active) |
